Compound activity from PubChem BioAssay.
The list is not random: actives were taken first. Their share in the collection is about 1.1%.
CBFb RUNX1 block: CBF-beta/RUNX1 interaction disruption; AlphaScreen CBFb-His/RUNX1-biotin binding, biochemical; Potency, µM (titrated, usually from 59.8 µM), inactives show top-dose activity, negative = inhibition, hits mostly inhibitors; 230,000 tested, under 10 active; AID 1477; note: % of control where 0% means no effect
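Compounds were screened at multiple concentrations against a preformed CBF-beta(His)/RUNX1(biotin) complex (30 nM of each) for 15 min at room temperature, followed by 90 min with nickel and streptavidin beads and AlphaScreen reading.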
NPSR antag: blocks cAMP signaling of the human neuropeptide S receptor. actives 1% (n = 220,000). Potency, µM (titrated, usually from 38.3 µM), for inactives: top-dose activity change, negative = inhibition, usual class: inhibitors. AID 1461. CHO-NPSR cells, cAMP TR-FRET, antagonist mode; note: potency is the fitted concentration of half-maximal effect; % is set by controls: 0 for no effect and ±100 for the full control effect; nearly all actives have a fitted effect of over 50% in size
Target sequence (Q6W5P4 whole entry, looked up): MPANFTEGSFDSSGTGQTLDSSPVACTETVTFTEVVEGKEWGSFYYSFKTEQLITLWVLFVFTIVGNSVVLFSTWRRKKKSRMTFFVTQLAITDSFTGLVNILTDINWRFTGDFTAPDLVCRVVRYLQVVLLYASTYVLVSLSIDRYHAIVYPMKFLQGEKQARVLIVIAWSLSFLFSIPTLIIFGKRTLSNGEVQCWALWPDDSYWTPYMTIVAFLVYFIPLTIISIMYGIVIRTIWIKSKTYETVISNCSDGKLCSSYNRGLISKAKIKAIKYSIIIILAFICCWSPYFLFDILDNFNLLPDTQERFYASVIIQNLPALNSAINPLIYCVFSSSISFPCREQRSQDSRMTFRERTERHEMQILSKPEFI
HTT cytoprotect: cytoprotection in Huntington HTT-Q103 PC12 cell model. PC12 HTT-Q103 induced, cytoprotection, ATP luminescence, 40 h. Potency, µM (series often up to 56.4 µM), inactives show cytoprotection (ATP increase), usual class: activators. actives 0.14% (n = 230,000); note: potency is the fitted concentration of half-maximal effect; % of control where 0% means no effect; nearly all actives have a fitted effect of over 45% in size
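ATP quantification (ATPlite) reports survival of PC12 cells in which tebufenozide, 100 nM final, switches on Htt exon 1 with 103 glutamines linked to GFP; compounds are titrated.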
HTT aggregate: reduces HttQ103-GFP aggregates in PC12 cells; actives 1.1% (n = 220,000); Potency, µM (top dose mostly 46.1 µM), inactives show top-dose activity change, negative = inhibition, hits mostly inhibitors; PC12 HttQ103-GFP aggregates, Acumen cytometry, 40 h; note: potency is the fitted concentration of half-maximal effect; % is set by controls: 0 for no effect and ±100 for the full control effect; nearly all actives have a fitted effect of over 60% in size
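PC12/HTTQ103-GFP, ecdysone-inducible; teb 100 nM; cpd qHTS titration; GFP aggregates read on laser cytometer, Ex 488/Em 500-530 nm.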
LMNA splice mod: LMNA splicing modulation | HeLa LMNA splicing GFP/RFP minigene ratio, 48 h | Potency, µM (titrated, usually from 46.1 µM), without a hit: top-dose ratio change, negative = inhibition, actives largely listed as inhibitors | actives 0.01% (n = 200,000); active = well fitted inhibition curve with a large enough effect in the signal ratio, with a control signal flat, not every such curve was filed as active; inconclusive = small, poorly fitted or top-dose-only effect, or effect the other way, or a change in a side signal; the % refers to the signal ratio; note: potency is the fitted concentration of half-maximal effect; % is set by controls: 0 for no effect and ±100 for the full control effect
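Read-out is the ratio of GFP to DsRed2 object intensity, acquired by 488 nm laser-scanning cytometry on HeLa lamin A-EGFP minigene reporter cells. Compound incubation 48 hrs at 37 °C in Opti-MEM with 2% FBS; DMSO 0.5% final.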
MBNL1 CUG block: inhibitors of human MBNL1 binding to CUG repeat RNA; Potency, µM (doses to about 57.5 µM), for the others: at the top dose activity change, negative = inhibition, hits mostly inhibitors; actives 0.036% (n = 280,000); TR-FRET MBNL1-His/biotin-(CUG)12 binding, 665/545 ratio; active = well fitted inhibition curve with a large enough effect in the signal ratio, with a control signal flat, not every such curve was filed as active; inconclusive = small, poorly fitted or top-dose-only effect, or effect the other way, or a change in a side signal; inactive = no such curve, though single readings can be large or run the other way; the % refers to the signal ratio; note: potency is the fitted concentration of half-maximal effect; % is set by controls: 0 for no effect and ±100 for the full control effect
Target sequence (Q9NR56 whole entry, looked up): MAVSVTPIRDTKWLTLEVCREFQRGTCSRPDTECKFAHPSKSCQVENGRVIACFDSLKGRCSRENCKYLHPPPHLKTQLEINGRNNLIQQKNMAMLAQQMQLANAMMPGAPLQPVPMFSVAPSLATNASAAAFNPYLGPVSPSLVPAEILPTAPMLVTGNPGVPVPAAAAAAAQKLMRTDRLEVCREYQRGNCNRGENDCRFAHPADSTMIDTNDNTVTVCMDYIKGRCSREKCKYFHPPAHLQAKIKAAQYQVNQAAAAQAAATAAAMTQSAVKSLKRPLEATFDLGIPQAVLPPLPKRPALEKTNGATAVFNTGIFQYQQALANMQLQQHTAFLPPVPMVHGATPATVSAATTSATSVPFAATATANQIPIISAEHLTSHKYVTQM
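MBNL1-His + Biotin-(CUG)12, cpd titration 92 nM–58 uM; Tb anti-His Ab 0.055 ng/ul, SA-XL665 5 nM (final); 60 min RT; ratiometric 665/545 nm, Ex 340 nm; normalized to buffer and full-complex controls.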
Active calls of the source: *; ? = inconclusive; · = no result shown; ! = not confirmed by another sample; [ ] = another dose, or the depositor's remark. Unless noted, calls come from the whole dose curve; as a rule, active = well fitted curve in the direction sought with a large enough effect; inconclusive = small, poorly fitted or top-dose-only effect, or another doubt; inactive = no such curve, though single readings can be large; an effect the other way counts as inactive or inconclusive.

SMILES	CBFb RUNX1 block	NPSR antag	HTT cytoprotect	HTT aggregate	LMNA splice mod	MBNL1 CUG block
CCOc1ccc(NC(=S)Nc2ccc3nsnc3c2)cc1	0.1%	10µM*	·	3.55µM*	-8.8%	140.8%
Oc1c(I)cc(Cl)c2cccnc12	-9.6%	-12.6%	-234.7%	10µM*	?	25.8%
CCCC(=O)N1CCN(c2ccc(NC(=O)c3ccc([N+](=O)[O-])o3)cc2Cl)CC1	-3.2%	3.98µM*	?	?	·	·
CCc1nnc(NC(=O)c2ccc(S(=O)(=O)N3CCCc4ccccc43)cc2)o1	-18.7%	-6.4%[46.1 µM]	-69.4%[10 µM]	8.91µM*	?	0.6%
COC(=O)N1C2CC3(C)C=C(C)OC1(C)C3c1ccccc12 (configuration not stated)	16.9%[13.1 µM]	·	8.8%[10 µM]	·	2.1%[9.22 µM]	·
CN(C)S(=O)(=O)c1ccc(Cl)c(C(=O)Nc2nc3ccccc3[nH]2)c1	5.3%	0.9%	-15.8%	-14.3%	-7.6%[46 µM]	-3.0%
Cc1ccc(-c2csc(NC(=S)NC(=O)/C=C/c3ccco3)n2)cc1	-11.3%	10µM*	-65.0%	10.8%	?	-3.8%
Cc1ccc(Cn2cccc2/C=C2/C(=N)N3C=CSC3=NC2=O)cc1	1.2%	-23.2%	?	6.3%	?	-4.4%
COc1cc(OC)c(OC)cc1/C=N/NC(=O)c1ccc(=O)n(C)c1	-4.8%	-11.9%	0.1%[10 µM]	-15.5%	-0.4%	·
CC/C(=C(\c1ccccc1)c1ccc(OCCN(C)C)cc1)c1ccccc1	-1.6%	-8.1%[46.1 µM]	-145.2%	?	?	·
COc1ccc(/C=N/Nc2cc(N3CCCC3)nc(N3CCCC3)n2)cc1	?	12.6µM*	-63.3%	?	·	7.9%
Oc1c([C@H](Nc2ccccn2)c2ccccc2)ccc2cccnc12	·	·	-2.3%[10 µM]	·	·	·
Fc1ccc(/C=N/N2CCOCC2)c(F)c1	?	17.3%	0.708µM*	-6.3%	17.4%[46 µM]	·
CN(C)S(=O)(=O)N1CCN(CC(O)COc2ccc3cc(Br)ccc3c2)CC1 (configuration not stated)	2.3%	4.2%[46.1 µM]	-31.9%[0.074 µM]	11.2µM*	?	14.0%
COc1ccc(CNC(=O)c2cnc(N3CCCC3)nc2C)cc1	·	·	·	·	12.8%[46 µM]	·
N#CC(C#N)=C1C=CC=CN1/C(=C\c1ccccc1Cl)C(=O)c1ccccc1	-23.1%	7.94µM*	·	?	?	8.1%
O=C1/C(=C/c2ccco2)Oc2c1ccc(O)c2CN1CCCCC1	-20.0%	-33.4%	·	-24.1%	-10.2%	?
Cc1ccc(Nc2c(-c3ccccn3)nc3cccc(C)n23)cc1	·	-50.7%	-131.3%	7.94µM*	·	23.8%
O=C(OCn1ncc(Cl)c(Cl)c1=O)c1ccc(F)cc1	-5.0%	?	-91.0%	?	?	351.8%
CC(C)=N[C@H](C(=O)O)C(C)(C)S	·	·	-2.6%[10 µM]	·	·	·
Cc1c(CCOC(=O)c2cc([N+](=O)[O-])cc([N+](=O)[O-])c2)sc[n+]1CC(=O)c1ccccc1	-23.2%	10µM*	-8.4%	-12.0%	?	?
CCOC(=O)c1c(NC(=O)CSc2ncnc3ccccc23)sc(C(C)=O)c1C	-0.2%	10.4%	2.51µM*	-22.5%	?	·
Cc1cc(NC(=O)c2ccccc2NS(=O)(=O)c2c(C)c(C)cc(C)c2C)no1	1.1%	-11.6%[46.1 µM]	-20.3%	-7.1%	7.1%	-17.0%
COc1cc(OC)cc(C(=O)NNC(=O)c2ccccn2)c1	-29.8%	8.9%	-1.4%[10 µM]	11.2µM*	?	30.6%
CCCCCCCc1cc2c(cn1)=C(OC)C(C)(OC(C)=O)C(=O)C=2Cl (configuration not stated)	-4.9%	·	14.6%	·	·	·
SMILES	CBFb RUNX1 block	NPSR antag	HTT cytoprotect	HTT aggregate	LMNA splice mod	MBNL1 CUG block
CC(=O)c1c(C)[nH]c(C(=O)COc2cc(C)ccc2C(C)C)c1C	-1.5%	-14.5%[46.1 µM]	-13.3%	1µM*	?	-0.6%
CC1CCN(S(=O)(=O)c2ccc3c(c2)oc(=O)n3CC(=O)NCc2ccc3c(c2)OCO3)CC1	-11.6%	-23.7%[46.1 µM]	-2.1%	8.91µM*	?	19.8%
O=[N+]([O-])c1cc(Cl)cc(/C=N\Nc2ccccn2)c1O	-14.8%	0.2%[46.1 µM]	-71.8%	2.24µM*	?	-3.0%
CCOC(=O)COc1cc([N+](=O)[O-])cc2cccnc12	5.1%	12.2%	-12.4%[10 µM]	25.5%[9.22 µM]	·	?
COC(=O)N1C(C)=Cc2ccccc2C1CC(C)=O (configuration not stated)	-2.5%	·	-17.6%	·	-2.5%[9.22 µM]	·
Cc1noc(C)c1S(=O)(=O)N1CCc2nc(-c3ccccc3)c3c(c2C1)CO[C@@H](C)C3	-11.4%[13.1 µM]	·	0.9%[10 µM]	·	-1.5%[9.22 µM]	·
COc1ccc(S(=O)(=O)N2CCC(CN3C(=O)c4cccc5cccc(c45)C3=O)CC2)cc1	-8.3%	11.1%	-4.7%[10 µM]	13.9%	-6.1%	·
O=C1OCCC1N(C(=O)C1CC1)c1cccc(Cl)c1 (configuration not stated)	1.5%	·	·	·	·	·
COc1ccc(SCC(c2ccccc2)N2CCN(CC(C)C)CCC2=O)cc1 (configuration not stated)	0.2%	·	·	·	·	·
O=C(c1ccccc1)N1CCC(c2nc(-c3ccc(S(=O)(=O)NCC4CCCO4)cc3)no2)CC1 (configuration not stated)	-0.3%	2.1%[46.1 µM]	-4.6%	6.31µM*	?	1.0%
COc1ccccc1N1CCN(c2nnc(-c3ccc(F)cc3)c3ccccc23)CC1	-2.1%	?	-12.0%	-9.2%	5.8%	1.9%
CC1CNCCN1S(=O)(=O)c1cccc2cnccc12 (configuration not stated)	18.7%	17.8%	-45.1%	?	?	-10.2%
Cc1cc2c(cc1C)C(=O)NC(C)(C)C2	16.8%	-11.4%[46.1 µM]	-2.9%	10µM*	13.5%	5.9%
COc1ccc(Oc2nc(C(F)(F)F)nc3ccccc23)cc1	17.2%	-9.2%[46.1 µM]	-2.6%[10 µM]	-12.1%	-9.4%	-5.0%
